sdo1 growth – compounds rescuing growth of sdo1-depleted yeast, bone marrow failure model; 140,000 compounds, 0.21% hits; AID 817; z-score at 10 µM; S. cerevisiae sdo1-depleted JHY4D growth rescue, OD600 30 h; active compounds read high; pdr5 snq2 efflux-pump mutant strain;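 active = z-score above 3 at both the 24 hr and the 30 hr optical density reads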;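 also: z-score against mean and SD of all compound wells on the same plate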
Measles CPE – protection of cells from measles virus | Measles virus-infected cells, CPE protection, absorbance | protection (pct of control), % at 4 µM | 140,000 compounds, 1.5% hits; in the data active = protection mostly above about 24%, no sharp cut-off; inactive = mostly below about 26%
Insulin prom inh – TRM-6 insulin promoter activity inhibition. TRM-6 cells (human fetal islet line), insulin promoter-eGFP reporter, imaging; reporter expression induced with tamoxifen. inhibition, % at 2 µM. 130,000 compounds, 0.9% hits. AID 1273;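 active = inhibition above the mean plus 3 SD, with well images judged a real hit on visual review, cut at about 60% in these data, passing the limit was not always enough; inconclusive = inhibition over the cutoff but images rejected on review; inactive = inhibition not above the cutoff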
ROMK primary – modulates human ROMK potassium channel activity. Tet-inducible ROMK, thallium flux fluorescence; actives lie on both sides. B-score at 10 µM. 130,000 compounds, 2% hits;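 active = signal ratio slope over the read window, or its plate-corrected B-score, at least 3 SD from the plate mean, either direction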;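 also: B-score of the F/F0 ratio slope over 7 to 12 s after thallium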
Target sequence (P48048 whole entry, looked up): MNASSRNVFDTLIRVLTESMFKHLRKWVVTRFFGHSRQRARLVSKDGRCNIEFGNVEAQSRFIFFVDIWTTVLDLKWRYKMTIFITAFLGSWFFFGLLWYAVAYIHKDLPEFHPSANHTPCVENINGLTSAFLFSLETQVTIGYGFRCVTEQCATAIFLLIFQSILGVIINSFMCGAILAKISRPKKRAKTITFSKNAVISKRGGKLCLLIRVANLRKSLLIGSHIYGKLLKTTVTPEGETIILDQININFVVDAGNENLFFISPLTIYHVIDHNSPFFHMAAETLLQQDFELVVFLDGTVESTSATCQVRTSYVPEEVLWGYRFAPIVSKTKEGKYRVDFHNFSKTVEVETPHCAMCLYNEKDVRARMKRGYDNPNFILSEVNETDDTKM
ROMK retest – human ROMK channel modulation, retest confirmation | normalized thallium flux (F/F0 slope) at 10 µM | shares compounds with ROMK primary | AID 1917 | ROMK thallium flux, fluorescence ratio; active compounds read low | 3,000 compounds, 54% hits;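 active = Flux at 10 µM at least 3 SD below or above vehicle control mean in one or both replicates; inconclusive = no clear call, values can overlap the other calls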
Starred values were filed as active, the others as inactive. Most compounds without a hit are left out; they make up all but 3% or so of the library.

CCCS(=O)(=O)n1nc(-c2ccc(C)cc2)cc1N was read as sdo1 growth 0.21 and Measles CPE 21.
Screening CCOC(=O)C1=C(O)C(=O)N(c2ccc(S(N)(=O)=O)cc2)C1c1ccccc1 (configuration not stated) returned sdo1 growth -0.65, Measles CPE 9, Insulin prom inh 19 and ROMK retest 0.071.
For COc1cc2c(cc1NC(=O)C(C)NCc1ccccc1)oc1ccccc12 (configuration not stated) the results were sdo1 growth -2.2 and Measles CPE 26.
Screening O=C(Nc1ccccc1)Nc1ncc([N+](=O)[O-])s1 returned Insulin prom inh 28, ROMK primary -1.8 and ROMK retest 0.064*.
Screening Cc1noc(C)c1CSCC(=O)N1CCN(c2ccc([N+](=O)[O-])cc2)CC1 returned sdo1 growth 0.12, Measles CPE 10, Insulin prom inh 23, ROMK primary -4.3* and ROMK retest 0.042*.
`O=C(O)Cc1cc(I)c(Oc2ccc(O)c(I)c2)c(I)c1` gave sdo1 growth -0.83, Measles CPE 5, Insulin prom inh 10 and ROMK retest 0.12*.
O=C(NCc1ccco1)C(=O)NCC1OCCN1S(=O)(=O)c1ccc(Cl)cc1 (configuration not stated) was read as sdo1 growth -0.35, Measles CPE 17, Insulin prom inh -222 and ROMK primary 0.26.
`COCCn1c(N)c(Sc2ccc([N+](=O)[O-])cc2)c(=O)[nH]c1=O` gave Insulin prom inh 6.
`O=C(c1ccc(Br)s1)N1CCN(c2ncccn2)CC1` gave sdo1 growth -0.3, Measles CPE 2, Insulin prom inh 19 and ROMK primary 0.05.
Cc1cc(Nc2ccc(N3CCC(C)CC3)cc2)n2ncnc2n1 was read as sdo1 growth -1.3, Measles CPE 21, Insulin prom inh -38 and ROMK primary -0.37.
CC1Cc2nc(SCC(=O)Nc3nc4ccccc4s3)n(C)c(=O)c2S1 (configuration not stated) was read as sdo1 growth 0.34 and Measles CPE 14.
For Cc1c(Cl)cnc(NC(=O)CSc2nncs2)c1Cl the results were sdo1 growth 0.57, Measles CPE 13, Insulin prom inh -42 and ROMK primary 0.69.
Screening CCOc1cc(NC(=S)NCCCN2CCOCC2)c(OCC)cc1NC(=O)CC(C)C returned sdo1 growth 0.81 and Measles CPE 6.
COc1ccc(NC(=O)CN2CCN(C3c4ccccc4-c4ccccc43)CC2)cc1 was read as sdo1 growth -1.6, Measles CPE 5 and Insulin prom inh 34.
`NNC(=O)/C=C/c1ccc(Cl)cc1Cl` gave Insulin prom inh 5, ROMK primary 2.3* and ROMK retest 0.076.
CCn1cc(C(=O)OCC(=O)N(C)C2CCS(=O)(=O)C2)c(=O)c2ccc(C)nc21 (configuration not stated) was read as sdo1 growth 1.1, Measles CPE 3, Insulin prom inh 22 and ROMK primary 0.94.
Cc1ccc(C(C(=O)Nc2ccc3c(c2)OCO3)N(C)C(=O)Cc2c[nH]c3ccccc23)cc1 (configuration not stated) was read as sdo1 growth -0.32, Measles CPE 8, Insulin prom inh 7 and ROMK primary 0.11.
For COc1cccc(N2CCN(c3ncnc4c3cnn4-c3ccc(C)cc3C)CC2)c1 the results were sdo1 growth -0.32, Measles CPE 7 and ROMK retest 0.071.
`O=C(Nc1ccc(Br)cc1)C1CCCN1S(=O)(=O)c1cccs1` (configuration not stated) gave sdo1 growth -1.2, Measles CPE 10, Insulin prom inh -32, ROMK primary -3.3* and ROMK retest 0.061*.
`CC1CCCCN1C(=O)Cn1cc(/C=C2/C(=O)Nc3ccccc32)c2ccccc21` (configuration not stated) gave sdo1 growth -1.8, Measles CPE 17, Insulin prom inh 38 and ROMK retest 0.078.
C=CCN1C(=O)CSc2ccc(C(=O)N3CCC(C)CC3)cc21 was read as sdo1 growth -0.36, Measles CPE 8 and Insulin prom inh -23.
For CC(C)(C)c1ccc(S(=O)(=O)N(CCCN2CCOCC2)Cc2cccs2)cc1 the results were sdo1 growth -1.7, Measles CPE 0, Insulin prom inh -39, ROMK primary -3.5* and ROMK retest 0.052*.
O=c1c2c(-c3cccs3)csc2[nH]c(=S)n1-c1ccccc1 was read as sdo1 growth 0.13, Measles CPE 4 and Insulin prom inh 11.
Screening CC(C)(C)c1ccc(OCCCNCc2ccccc2)cc1 returned sdo1 growth -0.97, Measles CPE 4, Insulin prom inh 13 and ROMK primary -0.91.
Screening O=C(N/N=C/C=C/c1ccccc1)c1n[nH]c2c1CCC2 returned sdo1 growth -1.1, Measles CPE 7, Insulin prom inh 24, ROMK primary 4* and ROMK retest 0.09.
CC1CCCC(C(=O)O)N1C(=O)CCS (configuration not stated) was read as sdo1 growth 0.07, Measles CPE 13, Insulin prom inh 18, ROMK primary 2.2* and ROMK retest inconclusive.
Screening CC(C)CC(N=Cc1c(O)c2ccccc2oc1=O)C(=O)O (configuration not stated) returned Insulin prom inh -67 and ROMK primary 0.74.
For Cc1ccc(-c2nnc(-c3ccccc3)o2)cc1 the results were sdo1 growth -1.1, Measles CPE 10 and Insulin prom inh -8.
CCN(CC)c1ccc(/C=C2\C(=O)N(c3nnc(C)c(=O)[nH]3)N=C2C)cc1 was read as ROMK retest 0.029*.
Cn1c(=O)c2c(SCC(=O)N3CCCc4ccccc43)nc(C3CC3)nc2n(C)c1=O was read as sdo1 growth -1.9, Measles CPE 21 and ROMK retest 0.071.
CCCCOc1ccccc1C1CC(=O)NC2=C1C(=O)CCC2 (configuration not stated) was read as sdo1 growth -1.1, Measles CPE 9, Insulin prom inh -45, ROMK primary 4.7* and ROMK retest 0.089.
Cc1ccccc1Nc1nc(N)nc(COC(=O)c2cccc(S(=O)(=O)NCc3ccccc3)c2)n1 was read as sdo1 growth 0.74, Measles CPE 3, Insulin prom inh -31, ROMK primary -3.8* and ROMK retest 0.047*.
For Cc1ccc(NC(=S)N(CCCN2CCCC2)Cc2cccn2Cc2ccc(Cl)cc2)cc1C the results were Insulin prom inh -64, ROMK primary -2.8* and ROMK retest 0.062*.
Screening O=C(NC(=S)Nc1ccccc1)c1ccc(-c2ccccc2)cc1 returned sdo1 growth -1.4, Measles CPE 6, Insulin prom inh 25 and ROMK primary 0.11.
`COC(=O)CSC(C(=O)Nc1ccc(C)c(C)c1)c1ccccc1` (configuration not stated) gave sdo1 growth -0.76 and Measles CPE 3.
`Cc1cc(C)cc(N(C(=O)c2csnn2)C(C(=O)NC(C)(C)C)c2cccnc2)c1` (configuration not stated) gave Insulin prom inh -30 and ROMK primary 0.76.
`CN(C(=O)CO/N=C/c1ccc(OC(F)F)cc1)C1CCS(=O)(=O)C1` (configuration not stated) gave ROMK primary -10* and ROMK retest 0.073.
For O=C1CC(N2CCN(S(=O)(=O)c3cccc(C(F)(F)F)c3)CC2)C(=O)N1Cc1ccccc1 (configuration not stated) the results were sdo1 growth 0.27, Measles CPE 2, Insulin prom inh -91 and ROMK primary -1.7.
Cc1ccc(S(=O)(=O)NC(CC(=O)NCc2ccco2)c2ccco2)cc1 (configuration not stated) was read as sdo1 growth 0.65, Measles CPE 5, Insulin prom inh -29, ROMK primary 2.8* and ROMK retest inconclusive.
Screening O=C(Nc1ccncc1)C1COc2ccccc2O1 (configuration not stated) returned sdo1 growth -0.49, Measles CPE 16 and Insulin prom inh -29.
COc1ccc(OCC(=O)NNC(=O)c2cccc(S(=O)(=O)N(C)C)c2)cc1 was read as sdo1 growth 0.69 and Measles CPE 13.
`COc1cc(/C=N/NC(=S)Nc2cccc(Cl)c2C)ccc1OCC(=O)N1CC(C)OC(C)C1` (configuration not stated) gave sdo1 growth 0.32, Measles CPE 12, Insulin prom inh 33 and ROMK primary -0.55.

Compound activity as filed in PubChem.
